In PubChem BioAssay (NCI) one finds growth data, which are given here for 39 compounds.

“And” between values parts separate entries of the source, which are not always exact repeats. Equal entries are not always repeated. This is part of a sample that, as a whole, favours compounds with a hit. Of some 83,000 tested, about 20% had one in any assay.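 A percent growth of 40 corresponds to 60% growth inhibition; 0 means no net growth; -100 means all cells died. Active threshold: below 10.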 The source made the active and inactive calls.

The subject of this assay is MDA-MB-468 breast. Kind of assay: NCI-60 one-dose screen, 48 h (100 = growth as untreated, 0 = no growth, -100 = all killed). The settings on record: 10 µM unless noted.
For `CCn1nc(-c2ccccn2)c2cccnc2c1=S`, the growth is 48.8% (inactive).

For the compound `CCCn1cnc2c(c1=N)C(c1ccc(F)cc1)c1sc3c(F)cccc3c1O2` (centres undefined), the growth is 58.4% (inactive).

In the case of `Cc1ccc(-c2c3c(N)c4c(nc3nc3c2c(C)nn3-c2ccccc2)CCCC4)cc1`, the growth is 107% (inactive).

Turning to `O=P(O)(O)OCC1OC(n2cnc3c(NCc4ccccc4)ncnc32)C(O)C1O` (centres undefined), the growth was -28.6% (active).

For the compound `O=C(NC1CCNCC1)c1[nH]ncc1NC(=O)c1c(Cl)cccc1Cl`, the growth was -37.2% (active).

For the compound `N#Cc1nc(-c2ccccc2)oc1S(=O)(=O)N1CCN(c2ccc(F)cc2)CC1`, the growth is 44.8% (inactive).

Take `COc1ccc(-c2cc(-c3ccc(OC)c(OC)c3)nc(SCCCC(=O)NO)n2)cc1`: the growth is -30.7% (active).

With `O=C(OCc1ccc2c(Cl)cc(Cl)c(O)c2n1)N1CCN(C(=O)c2cc3cc(F)ccc3[nH]2)CC1`, the growth is -5.15% (active).

In the case of `COc1nc(N)nc(-n2c(-c3ccc(C)cc3)nc3ccccc32)c1NCc1ccc(C)cc1`, the growth was 98.6% (inactive).

Take `Cc1cccc(/C=C\C(=O)c2ccc(Cl)cc2)c1`: the growth was 106% (inactive) and 90.9% (inactive).

For `c1ccc([P+](CCCc2n(Cc3ccc4ccccc4c3)c3ccccc3[n+]2Cc2ccc3ccccc3c2)(c2ccccc2)c2ccccc2)cc1`, the growth is 34.5% (inactive).

Turning to `COc1ccc(NC(=O)c2sc3nc(C)c(C(=O)CCc4cccc(OC)c4)cc3c2N)cc1`, the growth was 29.6% (inactive).

Regarding `O=C(NCCNc1nccc(-c2c(-c3cccc(F)c3)nc3sccn23)n1)c1ccc(Cl)cc1`, the growth is 67.8% (inactive).

Turning to `Cc1cc2c(cc1C)N(C(=O)CCl)CCN2C(=O)CCl`, the growth is -76% (active).

For the compound `COc1cccc(/C=C/C(=O)c2c(C)nc3ccccc3c2/C=C/c2ccc(C)cc2)c1OC`, the growth is 58.3% (inactive).

Turning to `COc1cc(CNC(=O)CCCC/C=C/C(C)C)ccc1OCc1cn(-c2cccc([N+](=O)[O-])c2)nn1`, the growth was 72.3% (inactive).

Consider `NC(=O)c1cc(Br)ccc1NC(=O)/C=C/c1ccccc1`, for which the growth is 27.8% (inactive).

For the compound `COc1ccc(NC(=O)CSc2nnc(-c3ccc4nc(-c5ccccc5)[nH]c4c3)o2)cc1`, the growth was 95.5% (inactive).

As to `CC1(C)CC(=O)C=C(N)C1`, the growth was 90.5% (inactive).

Consider `Nc1ccccc1NS(=O)(=O)c1ccc(Cl)cc1`, for which the growth was 99.1% (inactive).

Turning to `CCCCNc1cc(C(=O)O)cc(S(N)(=O)=O)c1Oc1ccccc1`, the growth was 94.1% (inactive).

`O=C1Nc2ccc(Br)cc2/C1=N/c1nc(-c2ccccc2)cs1`: the growth is 99.8% (inactive).

Consider `CC/C=C\C[C@H](O)C/C=C1/C(=O)C=C[C@@H]1C/C=C\CCCCO`, for which the growth was 16.5% (inactive).

For `O=[N+]([O-])c1ccc2nc3c4ccccc4c4ccccc4c3nc2c1`, the growth is 75.2% (inactive).

For the compound `CCCn1c2cc(OCc3cn(-c4ccc(Cl)cc4)nn3)ccc2c2ccnc(C)c21`, the growth is 38.9% (inactive).

Regarding `Cc1cc[n+](CCCC[n+]2ccc(C)cc2)cc1`, the growth was 99% (inactive).

For `Clc1cccc(/C=N/Nc2nc(N/N=C/c3cccc(Cl)c3Cl)nc(N3CCCCC3)n2)c1Cl`, the growth is 92.8% (inactive).

With `CCCC/C(CC)=N\NS(=O)(=O)c1ccc([N+](=O)[O-])cc1`, the growth is 109% (inactive).

As for `COC(=O)C(Cc1ccccc1)Nc1nc(NC(Cc2ccccc2)C(=O)OC)nc(N2CCOCC2)n1` (centres undefined), the growth was 108% (inactive).

As for `CCOC(=O)c1ccc2c(c1)nc(-c1ccc(OCc3ccccc3)c(OC)c1)n2-c1cc(C(C)(C)C)[nH]n1`, the growth is 77% (inactive).

With `Cc1nc(N)[nH]c(=O)c1C`, the growth was 103% (inactive).

As for `OC(c1cc(-c2ccc(C(F)(F)F)cc2)nc(-c2ccc(C(F)(F)F)cc2)c1)C1CCCCN1` (centres undefined), the growth was -85.1% (active).

Consider `COc1ccc(C(=O)c2c(N)nc3n2CCCC3)cc1OC`, for which the growth is 97.7% (inactive).

For `Cc1cccc(NC2=C(C#N)C(=O)NC3(CCCC3)S2)c1`, the growth was 101% (inactive).

`CCN1C(=O)N(CC)C2C1NN=c1s/c(=C3\C(=O)N(CC(C)(C)C)c4ccccc43)c(=O)n12` (centres undefined): the growth was 18% (inactive).

As for `O=[N+]([O-])/C(=C/C=C/c1ccccc1)c1ccccc1`, the growth is 2.79% (active).

`COc1ccc2oc(=O)cc(CN3C(=O)S/C(=C\c4ccc(Cl)cc4)C3=O)c2c1`: the growth was 101% (inactive).

As for `COc1cc2nccc(Oc3ccc(NC(=O)C4(C(=O)Nc5ccc(F)cc5)CC4)cc3)c2cc1O`, the growth was 86.4% (inactive).

As to `S=C(NCCNC(=S)[S][Sn]([c]1ccccc1)([c]1ccccc1)[c]1ccccc1)[S][Sn]([c]1ccccc1)([c]1ccccc1)[c]1ccccc1`, the growth was -97.9% (active).
